Compounds with a hit are over-represented: about 6.5% of the library has one in this group of screens.
Spn DPM-DC inh – S. pneumoniae DPM-DC inhibition | purified DPM-DC, PK/LDH coupled NADH fluorescence | calls only at 10 µM | hit rate 0.49% among 65,000 | AID 556;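 active = the 320 compounds with the highest percent inhibition in the single-dose primary screen, excluding strongly autofluorescent ones, cut at about 32% in these data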;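 also: kinetic rate of NADH fluorescence loss reporting ADP formed by the decarboxylase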
Fluor 339 460 – intrinsic fluorescence of library compounds, ex339/em460 – biochemical, MLSMR library, data from DPM-DC assay, artefact control, profiling panel; compound autofluorescence, ex339/em460 nm, NADH buffer; hits give high values; 1 = no-compound wells, NADH background; fluorescence fold increase at 10 µM; hit rate 5.5% among 65,000;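 active = at 10 µM, mean starting fluorescence two-fold or more over control wells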;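 also: signal is the first read of a kinetic run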
PMK inhibit – inhibitors of Streptococcus pneumoniae phosphomevalonate kinase | hit rate 0.49% among 65,000 | purified PMK, PK/LDH-coupled NADH absorbance 340 nm | inhibition, % at 10 µM;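 active = top-ranked compounds by inhibition in the single 10 µM screen, taking a fixed number of the strongest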;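 also: 0% = full reaction with DMSO carrier and 100% = background rate without enzyme reaction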
NADH enzymes – inhibitors of enzymes used to reach an NAD/NADH endpoint. coupled PK/LDH NADH assays, four targets. IC50, µM (doses to about 10 µM), for inactives: at the top dose inhibition. hit rate 0.02% among 65,000. AID 774;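 active = single-dose screening hits from any of four coupled enzyme assays that gave an IC50 when retested across doses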;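 also: the DPM-DC format reads NADH fluorescence rather than 340 nm absorbance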
MK inhibit – S. pneumoniae mevalonate kinase inhibition; AID 555; hit rate 0.48% among 65,000; purified MK, PK/LDH-coupled NADH absorbance 340 nm; inhibition, % at 10 µM;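 active = ranked among the strongest by inhibition in the single 10 µM screen, a fixed top-ranked set picked for dose follow-up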
Abs 340nm – compounds absorbing at 340 nm; 65,000 tested, under 10 active; compound absorbance at 340 nm, fold over control; fold change at 10 µM;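 active = at 10 µM dose, initial 340 nm absorbance at least 2 fold that of control wells; inactive = change under 2 fold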;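 also: initial absorbance extrapolated from kinetic A340 decline of NADH oxidation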
The depositor's hits bear a star; i = inactive; nt = no result given; + = active, no number.

SMILES	Spn DPM-DC inh	Fluor 339 460	PMK inhibit	NADH enzymes	MK inhibit	Abs 340nm
COc1cccc(NC(=O)c2oc3ccccc3c2NC(=O)c2ccc3c(c2)OCO3)c1	i	2.6*	3	1%	0	1.1
CN1CCN(C(=O)c2cnn3c(C(F)F)cc(C4CC4)nc23)CC1	i	1.1	0	4%	9	0.99
O=C(CSc1nc2sc3c(c2c(=O)n1-c1ccccc1)CCCC3)NCc1ccco1	i	1.7	12	11%	10	1.1
CCOC(=O)N1CCC(NC(=O)c2cn(-c3ccc(OC)cc3)c(=O)c3ccccc23)CC1	i	1.2	16	9%	10	1
COc1ccccc1CNCc1cc(OC)c(OC)cc1OC	i	1.1	22	25%	53*	1.1
COc1ccccc1-c1c(C)oc2cc(OC(=O)c3ccco3)ccc2c1=O	i	2.1*	1	14%	15	1.1
CSC1=NCCN1C(=O)Cc1cccs1	i	1	0	2%	2	1
O=C(CSc1nnc(-c2ccccc2)o1)Nc1ccccc1F	i	1.1	4	3%	5	1
CCN(CC)CCNCc1ccc(-c2ccc(Cl)cc2)o1	i	1.1	13	7%	9	1
CC(C)c1cc(NCCCN2CCOCC2)n2c(nc3ccccc32)c1C#N	nt	2.3*	0	0%	0	1.1
COC(=O)C1=CN(C(C)C)C=C(C(=O)OC)C1c1cc2c(cc1Br)OCO2	i	2*	4	5%	7	1
Cc1csc2ncc(C(=O)NC(C)c3ccccc3)c(=O)n12 (stereo not drawn)	nt	2.1*	4	6%	8	1.2
O=C1CCN(C(=O)c2ccccc2)C2CCCCC12 (stereo not drawn)	i	1.1	4	2%	8	1
COc1ccc(C2=NOC(C(=O)NCCCN3CCOCC3)C2)cc1 (stereo not drawn)	i	1.1	3	2%	0	0.99
CC(C)CN(CC(C)C)S(=O)(=O)N1CCC(C(=O)NC2CCCCCCC2)CC1	i	1	30*	10%	1	0.99
CCOC(=O)c1c(NC(=O)c2cccs2)sc(C)c1CC	nt	2.2*	0	2%	4	1.1
N#Cc1nc(Cc2cccc3ccccc23)oc1N1CCCCC1	i	1.1	0	1%	4	1
COc1ccc(C2C3=C(CC(C)(C)CC3=O)Nc3c2c(=O)[nH]c2nc(C)nn32)cc1 (stereo not drawn)	i	2.5*	5	16%	15	1.1
Cc1ccc(S(=O)(=O)Nc2nonc2C)cc1	i	0.99	20	8%	3	1
O=C1Nc2ccccc2C12Nc1ccccc1-c1nc3ccccc3n12 (stereo not drawn)	i	1.3	5	2%	2	1.1
COc1cc2cc(CN(CCCO)S(=O)(=O)c3ccccc3Cl)c(=O)[nH]c2cc1OC	nt	3.5*	25*	17%	8	1.1
CCc1nc2oc3cc(OC)ccc3c(=O)c2c(=O)n1Cc1ccco1	i	1.1	9	8%	9	1
COc1ccc(-c2nc3oc4cc(OC)ccc4c(=O)c3c(=O)n2Cc2ccco2)cc1	nt	3.9*	4	3%	2	1.1
OCCN(Cc1ccccc1)Cc1cccc(C(F)(F)F)c1	i	1.1	1	13%	37	1.1
O=S(=O)(NCc1ccco1)N1CCOCC1	i	1.1	0	3%	8	0.99
SMILES	Spn DPM-DC inh	Fluor 339 460	PMK inhibit	NADH enzymes	MK inhibit	Abs 340nm
CCCc1c(O)nc(SCCN(CC)CC)n(C(=O)c2ccccc2)c1=O	i	1	15	9%	11	1
Cc1ccc(NC(=O)CSc2nnc(Cn3c(=O)sc4ccccc43)n2C)cc1Cl	i	1.1	29*	11%	4	1.1
CCOC(=O)c1[nH]c2ccc(F)cc2c1NC(=O)CN1CCN(C/C=C/c2ccccc2)CC1	i	2.6*	11	8%	9	1
CCOC(=O)c1c(C)n(C)c2ccc(O)c(CN3CCC(C)CC3)c12	i	1.1	7	18%	48*	1
CC1CCN(c2nc3c(c(=O)[nH]c(=O)n3C)n2CCSc2nc3ccccc3o2)CC1	i	1.1	15	5%	1	1
COC(=O)Cc1c(C)c2ccc(OCC(=O)N3CCOCC3)cc2oc1=O	nt	2.9*	3	1%	2	1.1
O=C1CCC(C(=O)N(Cc2ccco2)C2(C(=O)NC3CCCC3)CCCCC2)N1 (stereo not drawn)	+	1.1	0	5%	0	1
COc1ccc(N2CCCn3c2nc2c3c(=O)n(CCc3ccccc3)c(=O)n2C)cc1	i	1.1	10	5%	6	1
FC(F)(F)c1ccc(N2CCOCC2)c(Nc2nc3ccccc3n3cnnc23)c1	i	2.5*	2	2%	4	1
COc1ccccc1-n1c(=O)oc2ccc(Cl)cc2c1=O	i	1.1	0	9%	21	1
O=C(CSc1cccc2cccnc12)N1CCCC1	nt	3.9*	4	3%	1	1
CCn1c2ccccc2c2nnc(SCC(=O)NC(CC(C)C)C(=O)OC)nc21 (stereo not drawn)	i	1.1	2	4%	9	1.1
Cc1nc(SCn2nnc3ccccc3c2=O)c2c(C)c(C)sc2n1	i	1.1	9	3%	0	1
Clc1c(-c2nnc3n2CCCCC3)sc2ccccc12	i	1.1	14	5%	0	1
COc1ccc(-c2cc3nc(C)cc(C)n3n2)c(OC)c1	i	3.2*	16	13%	0	1.1
Cc1ccc2oc(=O)cc(CN3CCOCC3)c2c1	i	1.1	13	6%	5	1
COC(=O)c1ccc(Nc2cc(C)nc(-c3ccccc3O)n2)cc1	+	1.8	92	79%	81*	1.1
CCC(C)n1c(-c2cccs2)nc2nc3ccccc3nc21 (stereo not drawn)	nt	3.9*	2	2%	2	1.1
CN1CCN(c2nc3c(c(=O)n(C)c(=O)n3C)n2Cc2cccc3ccccc23)CC1	i	1	3	5%	+	0.98
COc1ccc(CN(C(=O)c2snc(C(N)=O)c2N)C(C(=O)NC(C)(C)C)c2ccco2)cc1 (stereo not drawn)	i	2.3*	9	6%	8	1
CC(=O)Nc1cccc(NC(=O)CSc2nnnn2Cc2ccccc2)c1	+	0.41	7	35%	nt	0.97
O=C(OCC(=O)N1CCOCC1)c1ccc[nH]c1=O	i	1.1	9	5%	6	1
O=c1c2cc(Cl)ccc2oc2nc3n(c(=O)c12)CCCS3	i	2.6*	7	11%	7	1.1
Cc1c(C(=O)N2CCCc3ccccc32)oc2ccc(S(=O)(=O)N3CCOCC3)cc12	i	1.1	14	5%	0	0.98
